# PKM2 inh – blocks activity of human pyruvate kinase M2. P14618. purified PKM2, ATP generation, Kinase-Glo luminescence. Potency, µM (top dose mostly 57.5 µM), inactives show top-dose activity change, negative = inhibition, hits mostly inhibitors. 260,000 tested, 0.058% active. AID 1634; active means well fitted inhibition curve with a large enough effect; further: nearly all actives have a fitted effect of over 60% in size
# Target sequence (P14618 whole entry, looked up): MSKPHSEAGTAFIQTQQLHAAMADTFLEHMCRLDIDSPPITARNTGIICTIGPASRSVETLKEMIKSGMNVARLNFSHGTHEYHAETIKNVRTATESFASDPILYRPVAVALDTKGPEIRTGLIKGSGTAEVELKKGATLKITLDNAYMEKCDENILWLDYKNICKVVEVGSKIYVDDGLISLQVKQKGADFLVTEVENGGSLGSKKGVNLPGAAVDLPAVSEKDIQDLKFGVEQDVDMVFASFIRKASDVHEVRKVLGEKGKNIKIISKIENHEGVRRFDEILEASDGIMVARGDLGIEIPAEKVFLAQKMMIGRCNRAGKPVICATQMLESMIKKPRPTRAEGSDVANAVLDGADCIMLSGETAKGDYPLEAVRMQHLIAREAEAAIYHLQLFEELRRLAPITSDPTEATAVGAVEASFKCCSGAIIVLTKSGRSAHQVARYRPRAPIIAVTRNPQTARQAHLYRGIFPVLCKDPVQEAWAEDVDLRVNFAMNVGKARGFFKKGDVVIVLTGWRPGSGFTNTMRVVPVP
#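 Coupled luciferase luminescence (Kinase-Glo) detects ATP generated from 0.1 mM ADP and 0.5 mM PEP in imidazole buffer pH 7.2 with KCl, MgCl2; 1 h at room temperature. Enzyme at intermediate activity; normalized to uninhibited and no-enzyme controls.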
# The depositor's hits bear a star; [ ] = another dose, or the depositor's remark. This excerpt belongs to a sample that is enriched for hits. Potency means the concentration at half of the fitted maximal effect.
SMILES,PKM2 inh
c1c2c(cc3sc(N4CCOCC4)nc13)OCCO2,14µM*
O=C(NCc1ccc2c(c1)OCO2)c1ccc(C2SCC(=O)N2Cc2ccco2)cc1 (stereo not given),54%
O=C(NCCN1C(=O)S/C(=C\c2cccnc2)C1=O)c1cc(S(=O)(=O)N2CCOCC2)ccc1F,50%
Cn1ccs/c1=N\S(=O)(=O)c1ccc(Br)cc1,75%
O=S1(=O)CCN2C(=N1)Sc1c2ccc2c1CCCC2,38%
COc1cc(/C=N/Nc2nn3cnnc3c3ccccc23)ccc1O,25µM*
CCCCC1=CC2=C(c3ccco3)C(=O)C(C)(OC(=O)c3ccc(OC)cc3)C(=O)C2=CN1CC(C)C (stereo not given),68%[11.5 µM]
COc1ccc(C2CC(c3ccccc3OC(C)=O)=NN2C(C)=O)cc1 (stereo not given),43%
O=C(Cc1cccs1)N1CCN(S(=O)(=O)c2ccc(Br)cc2)CC1,65%
COc1ccc(-c2cc(=O)[nH][nH]2)cc1,51%
COc1ccc(-c2csc(NC(=O)c3cccs3)c2C(=O)O)cc1OC,22µM*
COCC(=O)OCC(=O)Nc1ccc(Cl)cc1[N+](=O)[O-],76%
COc1ccccc1N1CCN(C(=O)COc2ccc(S(=O)(=O)NC(C)C)cc2)CC1,68%
CCOC(=O)C1CCN(C(=O)c2ccc(NS(=O)(=O)c3ccc(F)cc3C)cc2)CC1,63%
CCOc1ccc(CC(=O)NNC(=S)NCCc2ccccc2)cc1,55%
CC1=NN(c2ccc([N+](=O)[O-])cc2)C(=O)/C1=C\N(C)C,16µM*
COc1ccccc1C(=O)Nc1nc2ccccc2[nH]1,16µM*
O=C(Nc1ccccc1)c1cc2ccccc2o1,11µM*
COc1ccc(N=Nc2n(C)c3ccccc3[n+]2C)cc1,13µM*
CCCNc1nc(Cl)nc(NCc2cccnc2)n1,30%
CCOC(=O)/C=C1\SCC(=O)N1CC(=O)Nc1cccc(F)c1,30%
COc1cc2cc(C)c(SCC(=O)N3CCN(C(=O)c4ccco4)CC3)nc2cc1OC,91%
Cn1c(CSc2nnc(SCc3ccccc3)s2)nc2ccccc21,100%
CCc1ccc(NC(=O)CSc2nnc(C)c(=O)n2N)cc1,31%
Oc1cc2c(cc1CN1CCc3ccccc3C1)OCO2,32%
SMILES,PKM2 inh
Cc1ccc2cc(CCNS(=O)(=O)c3ccc(Br)cc3)c(=O)[nH]c2c1C,50%
NC(=O)COC(=O)CNC(=O)c1sc2ccccc2c1Cl,36%
O=S(=O)(c1ccc(OCC2CO2)cc1)c1ccc(OCC2CO2)cc1 (stereo not given),72%
COc1ccc(-c2cc3nc(C)n(N)c(=O)c3s2)cc1,4µM*
CCc1nc2ccccc2n1Cc1cc(=O)n2cc(C)ccc2n1,73%
Cc1ccc(NS(=O)(=O)c2ccc3c(c2)CC(=O)N3)cc1C,65%
COC(=O)c1cc(-c2ccc(C)o2)nc2ccccc12,56%
Cc1cccc(NS(=O)(=O)c2cc3c(cc2C)NC(=O)CO3)c1,89%
CCc1nnc(NC(=O)CSc2nnc(-c3ccc(NS(=O)(=O)c4ccccc4)cc3)o2)s1,83%
Cc1ccc(C(=O)O/N=C(\N)c2ccccn2)c(Cl)c1,14µM*
Cc1cc(C)cc(NC(=O)CSc2nncn2-c2ccccn2)c1,60%
O=C(NCc1ccco1)c1cc2ccc(O)cc2oc1=O,11µM*
NS(=O)(=O)c1ccc(N/C=C\C(=O)c2cccc3ccccc23)cc1,31%
COc1ccc(S(=O)(=O)N2CCN(c3nc4ccccc4nc3-n3nc(C)cc3C)CC2)cc1,53%
COc1cc(NC(=O)CN2C(=O)c3ccccc3Sc3ccc(C(=O)N4CCOCC4)cc32)cc(OC)c1OC,48%
CCOC(=O)/C(C#N)=C1\C(=O)N(Cc2ccccc2)c2ccccc21,43%
Cc1ccn(S(=O)(=O)c2ccc3oc(=O)ccc3c2)n1,79%
O=c1c2ccccc2nc(-c2ccco2)n1/N=C/c1ccccc1O,47%
Cc1ccc(/C=C/C(=O)N2CCN(S(=O)(=O)/C=C/c3ccccc3)CC2)o1,72%
N/C(=N\OC(=O)c1ccc(Cl)cc1Cl)c1ccccn1,14µM*
Cc1cc(C)c2nc(NNC(=O)c3cc(=O)c4ccccc4o3)sc2c1,34%
O=S(=O)(Nc1ccc(-n2cccc2)cc1)c1ccccc1,72%
Cc1ccc(-c2cc3c(nn2)-c2ccccc2C3=O)cc1,13µM*
Cc1cc(C)n2nc(CNS(=O)(=O)c3ccc(F)c(C)c3)nc2n1,61%
COc1ccc(CN2C(=O)/C(=C/c3ccncc3)SC2=S)cc1,31%
SMILES,PKM2 inh
COc1ccccc1/C=C1\SC(=S)N(CCC(=O)Nc2cccc(O)c2)C1=O,37%
CCOc1ccc(CNc2cccc(SC)c2)cc1,77%
COc1ccc(C/C(N)=N/OC(=O)c2cccc([N+](=O)[O-])c2)cc1,37%
O=C(/C=C\c1ccc(-c2ccccc2)o1)c1ccccc1,35%
COc1cccc(NC(=O)CN(C2=NC3CS(=O)(=O)CC3S2)c2cccc(C)c2)c1 (stereo not given),32%
COc1ccc(-c2nc3ccccc3[nH]2)cc1,13µM*
O=C(NCc1ccc(Cl)cc1)N1CCN(S(=O)(=O)c2ccccc2)CC1,56%
CC1(C)SC(=S)N(c2ccccc2)C1/[N+]([O-])=C/c1cccc([N+](=O)[O-])c1 (stereo not given),33%
CN1CCC(N(C)CC(=O)Nc2cccc(Oc3ccccc3)c2)CC1,3%
Cc1ccc(S(=O)(=O)Nc2ccccc2CNC2CCCCC2)cc1,45%
O=S(=O)(Nc1ccc(Cl)cc1)c1ccc2c(c1)CCO2,81%
O=C(NCc1ccc(Cl)cc1Cl)C1CCN(S(=O)(=O)c2ccc3c(c2)OCCCO3)CC1,45%
CCO[C@H]1OC(C(=O)NC2CC2)=C[C@@H](c2csc3ccccc23)[C@@H]1CCCO,30%
Cc1[nH]n(-c2ccccc2)c(=S)c1C=Nc1ccc([N+](=O)[O-])cc1,11µM*
CCOC(=O)c1c(-c2ccc(C)o2)csc1NC(=O)COC(=O)c1cccs1,66%
CCCCNS(=O)(=O)c1ccc2nc(SCC(=O)c3ccccc3OC)[nH]c2c1,32%
COc1cccc(C(=O)C(C#N)=C(SC)SC)c1,39%
Cc1ccc(CN(C)C(=O)C2CCCN2C(=O)c2cccs2)o1 (stereo not given),83%
Cc1ccc(-n2nnnc2SCn2nnc3ccccc3c2=O)c(C)c1,129%
Cc1cc2[nH]c(=O)c(=O)[nH]c2cc1S(=O)(=O)Nc1cccc(Cl)c1C,71%
COc1cccc(C(c2nnnn2Cc2ccc(F)cc2)N2CCC(C(N)=O)CC2)c1OC (stereo not given),-9%
Cc1nnc(SCC(=O)Nc2nccs2)o1,40%
COc1ccc(-n2c(=S)[nH]c3ncccc3c2=O)cc1,0%
COc1cc(SC)ccc1C(=O)OCC(=O)NC1CC1,82%
Cc1nnc2sc(SCC(=O)Nc3nccs3)nn2c1=O,62%
O=C(CCC(=O)N1CCOc2ccc(Cl)cc21)NCCN1CCOCC1,31%
O=C(CCC(=O)N1CCN(S(=O)(=O)c2ccc3ccccc3c2)CC1)NCC(F)(F)F,49%
COc1ccc2nc3c(cc2c1)Cc1ccccc1-3,14µM*
Cc1cc(Br)ccc1OCCn1ccnc1,31%

# Bioassay records as filed in PubChem BioAssay.
